The campaign covered roughly 69,000 compounds. About 8,600 (12%) showed an effect of 50% or more. What follows is part of a selection rich in strong results, with near analogues and random picks from the rest.

This note sets out measurements from ChEMBL document CHEMBL4513216, “Probing the Open Global Health Chemical Diversity Library for Multistage-Active Starting Points for Next-Generation Antimalarials” (ACS Infect Dis, 2020).

The assay concerns Plasmodium berghei. Description: Screen against P. berghei liver stage (PbLuc), transformed with Luciferase, at 10uM. In kind it is functional, HepG2. The note with it: tested at 10 uM.
As for `CCN(CC)c1ncc2c(O)nc(C3CCNCC3)cc2n1`, the INHIBITION is 6.26%.

For the compound `O=C1NCCN1C1CCN(c2ccnc(-c3ccccc3)n2)CC1`, the INHIBITION was determined as 73.1%.

With `CCN(Cc1ccc2c(c1)OCO2)Cc1nc2c(cnn2C)c(=O)[nH]1`, the INHIBITION was determined as -6.14%.

For the compound `O=C(NCCSC1CCCC1)c1cc(Cl)ccn1`, the INHIBITION turned out to be -45%.

Regarding `Cc1cc2ccncc2n1CC1(O)CCN(C(=O)c2ccncc2)CC1`, the INHIBITION is listed as 7.19%.

For `Cn1cc(CCNC(=O)c2cc3ccccc3nc2N2CCCC2)cn1`, the INHIBITION turned out to be 59.4%.

As to `Cc1csc(CN(C)CCOc2ccccc2)n1`, the INHIBITION is recorded as -4.23%.

Regarding `CCc1ccccc1OCCCN(C)C(=O)C1CCCN1C(N)=O` (centres undefined), the INHIBITION is -40.4%.

`Fc1cnc(N2CCOCC3(CCCN(c4nncs4)C3)C2)nc1` (centres undefined): the INHIBITION stood at 41.5%.

On to `Cc1ccc2c(n1)N(CCn1cccn1)CCN(C(=O)CC1CC1)C2`, for which the INHIBITION is reported as -1.64%.

Take `CCC(=O)c1ccc(Br)cc1NN1c2cc(Br)ccc2C(=O)C1(C)OC` (centres undefined): the INHIBITION turned out to be 70.6%.

With `CC(=O)CCC(=O)N1CCC2(CC1)N=C(CCC(C)C)NC2=O`, the INHIBITION is recorded as -40.7%.

For the compound `c1ccc(-c2nnc(CN3CCCC(Cn4cncn4)C3)o2)cc1` (centres undefined), the INHIBITION stood at 9.31%.

Regarding `Cc1cc(C)n(CCCNC(=O)C2CCCO2)n1` (centres undefined), the INHIBITION worked out at 6.09%.

On to `CCOc1ccc(Cl)c(C(=O)N2CCN(c3cnccn3)CC2)n1`, for which the INHIBITION was 52.7%.

As to `c1cc(CN2CC[C@@H]3[C@@H](CO[C@H]3CN3CCOCC3)C2)cs1`, the INHIBITION is -20.1%.

Consider `CC(C)CCN1CCc2[nH]nc(C(=O)N3CCCC3C)c2C1` (centres undefined), for which the INHIBITION is recorded as 2.58%.

On to `COCCn1ccc(NCc2sccc2C)n1`, for which the INHIBITION came to -60.1%.

As for `CC(C)CN1CCS(=O)(=O)[C@@H]2CCN(S(=O)(=O)N(C)C)CC[C@@H]21`, the INHIBITION is 20.1%.

Turning to `CC(C)N(CCS(C)(=O)=O)Cc1csc(-c2ccccc2F)n1`, the INHIBITION was 33.2%.

In the case of `CCc1nnc(CNC(=O)CCCN2CCCCC2)s1`, the INHIBITION was 25.1%.

Take `CN(C)C(=O)COC[C@]12COC[C@H]1CN(CCc1ccccc1)C2`: the INHIBITION was 24.3%.

In the case of `COc1ccccc1N1CCN(C(=O)Cn2nccc2C)CC1(C)C`, the INHIBITION is on record as -56.6%.

Regarding `Cc1nc(C)n(CC2CCCN2CCc2ccncc2)n1` (centres undefined), the INHIBITION turned out to be -21.985%.

Turning to `CCc1cnc(CN2CCC(N(Cc3noc(CC)n3)C(C)=O)C2)o1` (centres undefined), the INHIBITION is -15.5%.

In the case of `CC(C)(C)OC(=O)N1CC(=O)N(Cc2ccco2)CC(O)C1` (centres undefined), the INHIBITION is on record as 29.8%.

With `COc1c(CNC2(c3noc(C)n3)CCC2)c(C(C)C)nn1C`, the INHIBITION was -113%.

Regarding `CCCOCCCNc1nccc(-c2cn(C)nc2C)n1`, the INHIBITION is on record as -49.8%.

For `Cn1c(C(=O)N2CCC(C(N)=O)C2)c(Cl)c2ccccc21` (centres undefined), the INHIBITION is given as -20.5%.

`Cc1noc(C)c1CN1CCn2cc(CN3CCOCC3)nc2C1`: the INHIBITION amounted to -50%.

In the case of `COCCN1CCC2(CC1)CC(COC)N(c1ncccn1)C2` (centres undefined), the INHIBITION is 23.5%.

Regarding `Cc1nc(C)n(CC2CCCN2c2ncnc3c2CCC3)n1` (centres undefined), the INHIBITION is 26.9%.

For the compound `CN(C)C(=O)c1cc(-c2ccncc2)[nH]n1`, the INHIBITION is recorded as -8.28%.

Regarding `OC1CCN(c2cnnc3ccccc23)CC1`, the INHIBITION is recorded as 40.2%.

In the case of `O=C(c1cnn(-c2ccccc2)n1)N1CCCC(n2cccn2)C1` (centres undefined), the INHIBITION is reported as 33.8%.

Consider `CCc1nc2c(c(C)c(C)n2Cc2cccnc2)c(N)c1C`, for which the INHIBITION stood at 29.1%.

For `CC(C)Cn1cc2nc(N3CCC(O)CC3)[nH]cc-2c1=O`, the INHIBITION came to 66.5%.

`COc1cccc(OC2CN(C(=O)CCn3cnnn3)C2)c1`: the INHIBITION stood at 55.9%.

Regarding `CN(C)c1cc(CNC(=O)c2c(F)cccc2F)ccn1`, the INHIBITION turned out to be -7.35%.

Consider `Cc1ccc(C(=O)NCCCn2cccn2)c(=O)[nH]1`, for which the INHIBITION was found to be -1.98%.

With `CN1CC(=O)N(c2cccc(F)c2)CC12CCN(CCO)C2` (centres undefined), the INHIBITION is 21.8%.

Turning to `Cc1noc(OCCOc2cccc(C#N)c2)n1`, the INHIBITION stood at 10.7%.

Consider `COc1ccc2c(c1)OCC(CNC(=O)c1ccncc1)C2` (centres undefined), for which the INHIBITION was 4.2%.

`Cc1nc(C)c(Cn2ccnc2-c2cc(CN(C)C)cs2)s1`: the INHIBITION worked out at 30.9%.

With `Cc1nc(C2(O)CCCNCC2)sc1CCOc1ccccc1Cl` (centres undefined), the INHIBITION was 55.6%.

Consider `CC(C)C(=O)NS(=O)(=O)c1ccc(F)c(C(F)(F)F)c1`, for which the INHIBITION is reported as 0.825%.

Take `COc1ccccc1C(C)N1CCN(S(C)(=O)=O)CC1` (centres undefined): the INHIBITION is 51.1%.

On to `CN(C)[C@@H]1CCN(C(=O)Cc2cccs2)[C@H]1Cc1cnn(C)c1`, for which the INHIBITION is -16.7%.

For `CCN(Cc1ccccc1C)S(C)(=O)=O`, the INHIBITION was 5.15%.

Regarding `COC(=O)C(c1ccccc1)N(C)C(=O)c1ccnc(C)n1` (centres undefined), the INHIBITION turned out to be 23.7%.

With `CN(Cc1cccnc1)[C@@H]1CN(C(=O)CC2CC2)[C@@H]2CCCO[C@H]12`, the INHIBITION is -31%.

`CC(CN1CCOCC1)NC(=O)NCCc1ccc(Cl)s1` (centres undefined): the INHIBITION amounted to 53.4%.

Turning to `Cc1cccc(NC(=O)[C@@H]2CCCN2CC(=O)N2CCCCCC2)n1`, the INHIBITION is listed as -3.83%.

As for `O=C(CCN1CCc2ccccc21)N1CC(C(=O)N2CCOCC2)C1`, the INHIBITION is given as 25.6%.

As to `CCCNC(=O)c1ccc2c(c1)C(=O)N(CC(C)C)C2=O`, the INHIBITION came out at 31.8%.

Turning to `O=C(CC1CCCC1)N1C[C@@H]2CN(Cc3ccoc3)CCO[C@@H]2C1`, the INHIBITION was 34.6%.

Turning to `CC(C)(C)C(=O)c1ccsc1NC(=O)CCNC(=O)c1ccco1`, the INHIBITION is 75.8%.

For `CNS(=O)(=O)c1ccc(CNC(=O)NCC2CCCO2)cc1` (centres undefined), the INHIBITION amounted to 0.932%.

With `CCC(C)NS(=O)(=O)c1ccc(C(=O)N(C)C2(C#N)CCC2)cc1` (centres undefined), the INHIBITION is recorded as 46.3%.

With `Cc1nc(CN2CCCC2Cn2cccn2)nc2ccccc12` (centres undefined), the INHIBITION was determined as 27.6%.

On to `Cc1nn(C)c2c(NC3CCCC3)nc(C3CC3)nc12`, for which the INHIBITION is listed as 54.2%.

`COc1cccc(CC(=O)N2CCN(C)c3ncccc3C2)c1`: the INHIBITION is recorded as -93%.

In the case of `CCc1cc(C(=O)N2CCCC2c2nc(C)c(F)c(O)n2)on1` (centres undefined), the INHIBITION is given as 53%.

As for `CN1CC2(CCN(CCCOCc3ccccc3)CC2)OC1=O`, the INHIBITION stood at 42.8%.

As to `O=C(c1ccc(O)cn1)N1CCOC(Cc2cccc(C(F)(F)F)c2)C1` (centres undefined), the INHIBITION was -9.29%.

Turning to `CN(Cc1ccc(Cl)s1)C(=O)CN(C)C1CCc2ccccc21` (centres undefined), the INHIBITION amounted to 82.5%.

`CC(C)[C@H](Nc1nc(C2CCCC2)nc2c1cnn2C)C(N)=O`: the INHIBITION is reported as 28.5%.

With `COC(=O)NCC(=O)N1CCC(c2cc3ccccc3[nH]2)CC1`, the INHIBITION is on record as 62.9%.

Regarding `Cc1cc(C)n(CC(C)NCc2nc(-c3cccnc3)no2)n1` (centres undefined), the INHIBITION is 45.9%.
